Reference: PubChem BioAssay
Activity calls are given as the source filed them.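 How the source made its calls, unless noted: active means visually confirmed hit in the image check and inhibition above 20%; inconclusive means visually confirmed hit but inhibition not above 20%; inactive means no visual hit in the image check.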

Assays:
[1] = inhibitors of TNFa-induced NFkB p65 translocation, primary screen, imaging, HUVEC, MLSMR starter and 10KST1 sets (AID 438;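 active means inhibition above 20% together with a positive visual image hit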;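 further: compound added about 3h40 before a 20 min TNFalpha stimulation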;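 on inhibition: signal is the nuclear over cytoplasmic p65 intensity ratio per well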); details: HUVEC TNFa-induced p65 nuclear translocation; cell count: measured here: nuclei count (cytotoxicity indicator), at 2.08 µM; inhibition: at 2 µM, stronger effect = higher value, 0% TNFa-plus-vehicle, 100% no-TNFa wells
[2] = reduction of polyQ htt aggregates in cells – imaging, exon1htt(103Q)mCFP cells, high-content imaging, primary screen (AID 483;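 active means visual image review flags a hit and inhibition of aggregation exceeds 20%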;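 further: compound exposure lasted 3 days before fixation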;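 on nuclei count: percent of the per-plate median nuclei count of sample wells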); details: exon1htt(103Q)mCFP cell line, aggregate imaging, at 2 µM; inhibition of aggregation: stronger effect = higher value; nuclei count: measured here: cell count, toxicity
[3] = endothelial E-selectin expression blockers – imaging, HUVEC, immunofluorescence, MLSMR starter and 10KST1 sets, primary screen (AID 487); details: HUVEC TNFalpha-induced E-selectin immunofluorescence imaging, at 2 µM; inhibition: stronger effect = higher value; nuclei count: measured here: cell number, toxicity;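 on inhibition: signal is fraction of cell area covered by stained E-selectin grains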;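 on nuclei count: 100% = median nuclei count of all wells on the same plate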
[4] = target: Voltage-gated potassium channel subunit beta-2 (Rattus norvegicus) (UniProt P62483); assay: inhibitors of rat Kvbeta2 reductase activity – biochemical, NADPH fluorescence, primary screen (AID 622;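 active means fluorescence slope higher than the sample average by over 3 SD, cut at about -0.22 in these data, passing the limit was not always enough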;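 further: slope of raw intensity against log time taken from 70 to 1610 s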); details: recombinant KvBeta, 4-cyanobenzaldehyde reduction, at 10 µM, stronger effect = higher value
[5] = target: Voltage-gated potassium channel subunit beta-2 (Rattus norvegicus) (UniProt P62483); assay: enhancers of rat Kvbeta2 NADPH turnover – biochemical, NADPH fluorescence, primary screen (AID 623;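 active means NADPH fluorescence slope more negative than the mean of all samples by about 3 SD, 99.7% confidence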;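 further: fluorescence intensity change per second fitted from 20 to 320 s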); details: Recombinant KvBeta, NADPH fluorescence decrease slope, 10 min; at 10 µM; stronger effect = lower value
[6] = target: Alpha-2C adrenergic receptor (Homo sapiens) (UniProt P18825); assay: compounds altering alpha2C-coupled GIRK flux – cell-based, HEK293 alpha2C/GIRK1/2, thallium flux, primary screen (AID 624;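 active means fluorescence slope after compound addition differing from the mean of all screened samples at 99.7% confidence, in either direction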;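 further: slope of fluorescence ratio to pre-addition baseline per second over 15 to 24 s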); details: thallium flux BTC fluorescence, at 10 µM, actives lie on both sides
[7] = blockers of RIG-like receptor reporter activation – cell-based, Sendai virus stimulus, luciferase, 10K MLSCN set, TLR/RLR signaling modifier project, primary screen (AID 602276;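 active means inhibition at or above 50% at 10 µM; inactive means inhibition below 50%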;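 further: firefly luciferase from ISG56 promoter only with Renilla not read in this screen; 0% = Sendai virus plus DMSO and 100% = medium plus DMSO without virus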); details: HEK293 RL24 IRF3 luciferase reporter, at 10 µM, stronger effect = higher value
[8] = TLR3 IRF3 reporter activation blockers – cell-based, poly I:C stimulus, luciferase, 10K MLSCN set, primary screen (AID 602277;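 active means inhibition of the reporter signal at or above 50%; inactive means inhibition below 50%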); details: HEK293-TLR3 RL24 IRF3 luciferase reporter, at 10 µM, stronger effect = higher value

Voltage-gated potassium channel subunit beta-2 (Rattus norvegicus), sequence (P62483 whole entry, looked up): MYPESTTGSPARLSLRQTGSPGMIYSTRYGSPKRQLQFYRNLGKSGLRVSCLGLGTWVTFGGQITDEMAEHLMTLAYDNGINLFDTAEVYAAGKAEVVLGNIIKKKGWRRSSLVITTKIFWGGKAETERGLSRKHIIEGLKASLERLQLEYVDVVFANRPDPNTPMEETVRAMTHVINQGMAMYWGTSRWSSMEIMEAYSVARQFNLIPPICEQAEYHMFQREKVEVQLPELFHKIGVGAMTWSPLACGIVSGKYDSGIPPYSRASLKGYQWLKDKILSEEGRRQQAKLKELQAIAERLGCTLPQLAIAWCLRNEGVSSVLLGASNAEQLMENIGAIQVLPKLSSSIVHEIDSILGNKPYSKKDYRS
Alpha-2C adrenergic receptor (Homo sapiens), sequence (P18825 whole entry, looked up): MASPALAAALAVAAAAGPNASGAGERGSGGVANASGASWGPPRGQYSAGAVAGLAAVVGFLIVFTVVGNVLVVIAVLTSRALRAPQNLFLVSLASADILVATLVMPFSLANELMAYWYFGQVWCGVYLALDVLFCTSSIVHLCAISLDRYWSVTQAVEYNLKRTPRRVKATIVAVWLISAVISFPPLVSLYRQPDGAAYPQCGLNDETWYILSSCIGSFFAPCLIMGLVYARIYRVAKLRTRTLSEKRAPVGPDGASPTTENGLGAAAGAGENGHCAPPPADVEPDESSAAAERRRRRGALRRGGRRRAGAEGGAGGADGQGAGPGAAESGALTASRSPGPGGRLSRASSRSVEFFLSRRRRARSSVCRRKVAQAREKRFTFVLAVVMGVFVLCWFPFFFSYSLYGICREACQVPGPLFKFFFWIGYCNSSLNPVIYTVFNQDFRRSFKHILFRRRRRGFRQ

| Compound | cell count [1] | inhibition [1] | inhibition of aggregation [2] | nuclei count [2] [%] | inhibition [3] | nuclei count [3] [%] | fluorescence slope [4] | NADPH fluorescence slope [5] | slope [6] | inhibition [7] | inhibition [8] |
| --- | --- | --- | --- | --- | --- | --- | --- | --- | --- | --- | --- |
| CCOc1ccc(OCC)c(NC(=O)CCCN2C(=O)c3cccnc3C2=O)c1 | 408 | 5.3% (inactive) | 15.7% (inactive) | 93.7 | 42.2% (inactive) | 102 | -0.583 (inactive) | -3.8e-05 (inactive) | 0.00505 (inactive) | -17.2% (inactive) | -8.59% (inactive) |
| CCOc1cc(S(=O)(=O)Nc2ccccn2)ccc1F | 382 | 4.8% (inactive) | 0.1% (inactive) | 107 | 29.7% (inactive) | 99.7 | -0.62 (inactive) | 4.6e-06 (inactive) | 0.0046 (inactive) | 5.64% (inactive) | -11.5% (inactive) |
| C=CCSC1=C(C#N)C(c2ccccc2)CC(=O)N1 (centres undefined) | 486 | -1.6% (inactive) | 1.6% (inactive) | 101 | -112% (inactive) | 104 | -0.527 (inactive) | 8.1e-07 (inactive) | 0.00534 (inactive) | 6.68% (inactive) | 8.17% (inactive) |
| CCOC(=O)c1ccccc1NC(=O)CSc1nccn1C | 436 | 9.7% (inactive) | -23.9% (inactive) | 108 | -32.6% (inactive) | 108 | -0.465 (inactive) | -0.000118 (inactive) | 0.00604 (inactive) | 8.57% (inactive) | 19.3% (inactive) |
| CC1CCc2c(sc(N)c2C(N)=O)C1 (centres undefined) | 722 | -4.4% (inactive) | 6.1% (inactive) | 88.3 | 16.5% (inactive) | 98.4 | -0.371 (inactive) | -1.7e-06 (inactive) | 0.00501 (inactive) | 5.07% (inactive) | 6.01% (inactive) |
| CCOc1ccc(C(=O)OCc2nnc(-c3cccs3)o2)cc1OC | 737 | 7.1% (inactive) | 4.7% (inactive) | 101 | -51.1% (inactive) | 137 | -0.603 (inactive) | 1.9e-06 (inactive) | 0.00555 (inactive) | 12.1% (inactive) | 27.5% (inactive) |
| O=C(Cn1cnc2c(nnn2Cc2ccccc2)c1=O)c1ccc(Cl)cc1 | 561 | 8.2% (inactive) | -6.2% (inactive) | 86.3 | -22% (inactive) | 108 | -0.591 (inactive) | -4.2e-06 (inactive) | 0.00679 (inactive) | 11.9% (inactive) | 21.3% (inactive) |
| Cn1c(=O)c2c(nc(CN3CCOCC3)n2CC(O)CO)n(C)c1=O (centres undefined) | 474 | 44.4% (active) | 19.2% (inactive) | 103 | 10.6% (inactive) | 110 | -0.427 (inactive) | -2.2e-05 (inactive) | 0.00587 (inactive) | 14.2% (inactive) | 23.9% (inactive) |
| CC(=O)Nc1cc(N2C(=O)CCC2=O)ccc1Cl | 498 | 3.5% (inactive) | 12.7% (inactive) | 98.5 | 10.7% (inactive) | 110 | -0.509 (inactive) | 2.5e-05 (inactive) | 0.00539 (inactive) | 23% (inactive) | 20.8% (inactive) |
| COCCn1c(=N)c(C(=O)NCCc2ccccc2)cc2c(=O)n3cccc(C)c3nc21 | 388 | 4.3% (inactive) | -22.7% (inactive) | 102 | -75.7% (inactive) | 117 | -0.0609 (inactive) | 4.2e-06 (inactive) | 0.00428 (inactive) | 9.73% (inactive) | 35.4% (inactive) |
| O=C1CC(N2CCN(C3CCc4ccccc4C3)CC2)C(=O)N1c1ccccc1 (centres undefined) | 288 | 4% (inactive) | 0.8% (inactive) | 88.6 | 6.6% (inactive) | 121 | -0.378 (inactive) | -9.9e-05 (inactive) | 0.00552 (inactive) | 17.3% (inactive) | 28.1% (inactive) |
| COc1cc(NC(=O)c2cccs2)cc(OC)c1 | 306 | -14.2% (inactive) | 33% (inactive) | 82.6 | -201% (inactive) | 96.7 | -0.337 (inactive) | -4.5e-05 (inactive) | 0.00448 (inactive) | -38.7% (inactive) | -64.2% (inactive) |
| O=C(CSCc1ccc(F)cc1)NC1CCCC1 | 750 | -2.8% (inactive) | 12.7% (inactive) | 101 | 33% (inactive) | 93.5 | -0.493 (inactive) | -5.3e-05 (inactive) | 0.00649 (inactive) | -26.1% (inactive) | -75.4% (inactive) |
| O=C(CNC(=O)c1cc2ccccc2o1)NCc1cccs1 | 420 | 3.6% (inactive) | -2.1% (inactive) | 107 | -57.3% (inactive) | 112 | -0.469 (inactive) | -1.5e-06 (inactive) | 0.0103 (inactive) | 5.59% (inactive) | 16.2% (inactive) |
